# Laboratory results published in publication PMC7862700, “An all-to-all approach to the identification of sequence-specific readers for epigenetic DNA modifications on cytosine”.
# Columns and labels:
# Assay in all cases: DAPPL (digital affinity profiling via proximity ligation, sequencing); 10 mM Tris-HCl pH 7.5, 50 mM NaCl, 1 mM DTT, 4% glycerol, room temperature, 30 min; GST-TFs on glutathione beads, 16-mer random dsDNA library, 0.1% formaldehyde crosslink after washing; high values mean tight binding
# FEV = target: T1, FEV (Homo sapiens, UniProt Q99581 1-238); settings: protein: recombinant; tags: N-terminal GST; dsDNA, one strand shown
# T1 sequence: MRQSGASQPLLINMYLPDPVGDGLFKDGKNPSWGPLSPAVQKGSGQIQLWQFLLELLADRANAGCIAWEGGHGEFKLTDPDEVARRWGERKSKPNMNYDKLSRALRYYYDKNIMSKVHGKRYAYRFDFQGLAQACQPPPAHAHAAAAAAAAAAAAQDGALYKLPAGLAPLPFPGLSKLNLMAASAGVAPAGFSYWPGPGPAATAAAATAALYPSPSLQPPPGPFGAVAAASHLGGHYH
# How it was run: (§1)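 Beads coated with glutathione captured GST-fused human transcription factors that had been expressed in yeast, and the factors were then given DNA barcodes and pooled with a tag-only sample. The pools were incubated with 200 nmole of a random double-stranded 16-mer DNA library in Tris/NaCl/DTT/glycerol buffer for 30 min at room temperature, washed, crosslinked with 0.1% formaldehyde and proximity-ligated with BsaI/T4 ligase at 37 °C for 1 h. PCR amplification and Illumina NextSeq500 sequencing came last. Binding signal is each hexamer's read frequency for a factor divided by its frequency for the tag-only sample.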
# ETV5 = ETV5 (Homo sapiens, UniProt P41161 1-510); settings: protein: recombinant; tags: N-terminal GST; dsDNA, one strand shown
# Chain of ETV5 (P41161 whole entry): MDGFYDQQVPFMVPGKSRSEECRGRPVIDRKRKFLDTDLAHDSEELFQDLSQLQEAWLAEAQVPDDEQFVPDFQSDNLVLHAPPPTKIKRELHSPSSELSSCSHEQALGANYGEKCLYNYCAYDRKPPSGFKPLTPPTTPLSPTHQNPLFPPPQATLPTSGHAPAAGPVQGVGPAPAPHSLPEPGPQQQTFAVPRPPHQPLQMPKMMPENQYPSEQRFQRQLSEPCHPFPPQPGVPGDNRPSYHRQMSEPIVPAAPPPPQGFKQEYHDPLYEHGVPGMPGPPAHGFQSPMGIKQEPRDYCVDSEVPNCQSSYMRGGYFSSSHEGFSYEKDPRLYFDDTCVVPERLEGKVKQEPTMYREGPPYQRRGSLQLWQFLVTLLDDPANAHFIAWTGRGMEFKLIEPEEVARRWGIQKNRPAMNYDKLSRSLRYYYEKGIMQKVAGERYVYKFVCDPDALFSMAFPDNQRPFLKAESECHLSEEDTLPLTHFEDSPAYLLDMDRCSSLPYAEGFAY
# How it was run: as §1
# HSF1 = HSF1 (Homo sapiens, UniProt Q00613 1-529); settings: protein: recombinant; tags: N-terminal GST; chain copies: 3; dsDNA, one strand shown
# Chain of HSF1 (Q00613 whole entry): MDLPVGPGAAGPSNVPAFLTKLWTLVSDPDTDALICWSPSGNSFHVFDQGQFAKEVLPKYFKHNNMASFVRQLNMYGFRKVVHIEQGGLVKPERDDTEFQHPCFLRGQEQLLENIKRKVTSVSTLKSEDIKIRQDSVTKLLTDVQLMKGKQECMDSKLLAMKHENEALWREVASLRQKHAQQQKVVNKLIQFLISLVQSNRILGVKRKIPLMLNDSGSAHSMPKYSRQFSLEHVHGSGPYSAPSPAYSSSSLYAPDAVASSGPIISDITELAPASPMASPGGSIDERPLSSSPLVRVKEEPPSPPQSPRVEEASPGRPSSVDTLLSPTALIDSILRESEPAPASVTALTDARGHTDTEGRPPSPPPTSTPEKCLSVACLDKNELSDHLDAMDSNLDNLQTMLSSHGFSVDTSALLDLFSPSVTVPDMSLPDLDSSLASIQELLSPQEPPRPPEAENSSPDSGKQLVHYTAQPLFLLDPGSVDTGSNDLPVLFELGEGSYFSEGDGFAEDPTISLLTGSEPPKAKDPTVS
# How it was run: as §1
# SPIC = target: T2, SPIC (Homo sapiens, UniProt Q8N5J4 1-248); settings: protein: recombinant; tags: N-terminal GST; dsDNA, one strand shown
# T2 sequence: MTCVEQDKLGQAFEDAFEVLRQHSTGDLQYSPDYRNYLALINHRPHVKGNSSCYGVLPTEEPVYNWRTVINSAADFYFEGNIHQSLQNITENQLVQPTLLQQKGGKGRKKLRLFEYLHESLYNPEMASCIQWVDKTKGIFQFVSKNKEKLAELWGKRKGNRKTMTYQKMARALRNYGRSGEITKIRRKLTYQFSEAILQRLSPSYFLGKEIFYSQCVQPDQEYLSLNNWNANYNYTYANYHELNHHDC
# How it was run: as §1
# ELF4 = ELF4 (Homo sapiens, UniProt Q99607 1-663); settings: protein: recombinant; tags: N-terminal GST; dsDNA, one strand shown
# Chain of ELF4 (Q99607 whole entry): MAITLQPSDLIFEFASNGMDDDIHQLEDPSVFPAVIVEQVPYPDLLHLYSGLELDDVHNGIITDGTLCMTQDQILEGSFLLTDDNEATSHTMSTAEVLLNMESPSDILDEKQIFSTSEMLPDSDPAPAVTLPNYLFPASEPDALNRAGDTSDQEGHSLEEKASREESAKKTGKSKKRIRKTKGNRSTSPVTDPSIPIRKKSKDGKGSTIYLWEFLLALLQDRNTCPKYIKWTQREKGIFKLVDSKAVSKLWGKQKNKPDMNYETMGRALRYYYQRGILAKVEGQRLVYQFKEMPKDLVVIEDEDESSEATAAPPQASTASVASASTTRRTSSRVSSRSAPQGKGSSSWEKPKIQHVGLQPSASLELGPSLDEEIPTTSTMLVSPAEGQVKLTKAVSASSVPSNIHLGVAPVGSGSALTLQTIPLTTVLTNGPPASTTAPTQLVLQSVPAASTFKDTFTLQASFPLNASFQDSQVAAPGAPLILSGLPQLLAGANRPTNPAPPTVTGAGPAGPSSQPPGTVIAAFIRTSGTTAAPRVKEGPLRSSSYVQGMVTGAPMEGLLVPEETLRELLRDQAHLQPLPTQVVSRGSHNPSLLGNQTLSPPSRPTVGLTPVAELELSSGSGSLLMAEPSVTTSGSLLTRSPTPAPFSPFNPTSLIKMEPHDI
# How it was run: as §1
# ELK4 = target: T3, ELK4 (Homo sapiens, UniProt P28324-2 1-405); settings: protein: recombinant; tags: N-terminal GST; dsDNA, one strand shown
# T3 sequence: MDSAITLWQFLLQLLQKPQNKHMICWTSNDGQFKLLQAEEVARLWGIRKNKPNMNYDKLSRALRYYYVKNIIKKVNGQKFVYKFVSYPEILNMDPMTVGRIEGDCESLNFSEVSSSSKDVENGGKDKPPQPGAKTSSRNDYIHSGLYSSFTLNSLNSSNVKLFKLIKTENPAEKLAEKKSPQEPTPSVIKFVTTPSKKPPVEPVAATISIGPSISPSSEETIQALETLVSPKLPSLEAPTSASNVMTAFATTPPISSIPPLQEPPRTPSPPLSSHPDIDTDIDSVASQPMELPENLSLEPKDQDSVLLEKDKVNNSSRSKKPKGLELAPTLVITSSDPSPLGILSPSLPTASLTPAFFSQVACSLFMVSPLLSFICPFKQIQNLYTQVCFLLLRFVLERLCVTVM
# How it was run: as §1
# ETV2 = target: T4, ETV2 (Homo sapiens, UniProt O00321 1-342); settings: protein: recombinant; tags: N-terminal GST; dsDNA, one strand shown
# T4 sequence: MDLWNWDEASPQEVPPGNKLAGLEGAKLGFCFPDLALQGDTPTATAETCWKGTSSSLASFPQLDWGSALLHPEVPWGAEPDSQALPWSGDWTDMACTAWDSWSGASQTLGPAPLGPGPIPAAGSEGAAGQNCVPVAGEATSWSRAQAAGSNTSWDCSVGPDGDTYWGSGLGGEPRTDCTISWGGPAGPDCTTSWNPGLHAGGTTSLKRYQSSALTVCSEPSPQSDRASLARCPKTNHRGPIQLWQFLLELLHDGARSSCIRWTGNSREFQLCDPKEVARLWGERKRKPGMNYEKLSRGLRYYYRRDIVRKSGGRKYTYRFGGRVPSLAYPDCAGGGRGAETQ
# How it was run: as §1
# ELF3 = target: T5, ELF3 (Homo sapiens, UniProt P78545 1-371); settings: protein: recombinant; tags: N-terminal GST; dsDNA, one strand shown
# T5 sequence: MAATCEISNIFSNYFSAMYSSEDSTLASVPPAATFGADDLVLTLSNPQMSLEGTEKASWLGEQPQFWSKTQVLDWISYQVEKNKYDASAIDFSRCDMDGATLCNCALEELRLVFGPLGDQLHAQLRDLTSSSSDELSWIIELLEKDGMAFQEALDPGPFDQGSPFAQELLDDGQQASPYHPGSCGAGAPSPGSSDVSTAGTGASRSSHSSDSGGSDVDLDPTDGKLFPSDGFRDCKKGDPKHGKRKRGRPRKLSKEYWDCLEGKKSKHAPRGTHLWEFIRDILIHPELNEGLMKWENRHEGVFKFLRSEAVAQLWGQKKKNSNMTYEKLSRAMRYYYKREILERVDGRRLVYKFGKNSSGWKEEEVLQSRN
# How it was run: as §1
# CRX = CRX (Homo sapiens, UniProt O43186 1-299); settings: protein: recombinant; tags: N-terminal GST; dsDNA, one strand shown
# Chain of CRX (O43186 whole entry): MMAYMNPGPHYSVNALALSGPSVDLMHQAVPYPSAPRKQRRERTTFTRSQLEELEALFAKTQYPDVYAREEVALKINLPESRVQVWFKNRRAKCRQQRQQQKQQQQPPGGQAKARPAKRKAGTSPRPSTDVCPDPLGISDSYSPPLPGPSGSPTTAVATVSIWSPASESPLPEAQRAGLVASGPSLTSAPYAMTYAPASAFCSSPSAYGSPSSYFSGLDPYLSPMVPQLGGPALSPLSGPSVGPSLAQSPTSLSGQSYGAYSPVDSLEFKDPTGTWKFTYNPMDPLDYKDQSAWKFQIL
# How it was run: as §1
# ETV1 = ETV1 (Homo sapiens, UniProt P50549 1-477); settings: protein: recombinant; tags: N-terminal GST; dsDNA, one strand shown
# Chain of ETV1 (P50549 whole entry): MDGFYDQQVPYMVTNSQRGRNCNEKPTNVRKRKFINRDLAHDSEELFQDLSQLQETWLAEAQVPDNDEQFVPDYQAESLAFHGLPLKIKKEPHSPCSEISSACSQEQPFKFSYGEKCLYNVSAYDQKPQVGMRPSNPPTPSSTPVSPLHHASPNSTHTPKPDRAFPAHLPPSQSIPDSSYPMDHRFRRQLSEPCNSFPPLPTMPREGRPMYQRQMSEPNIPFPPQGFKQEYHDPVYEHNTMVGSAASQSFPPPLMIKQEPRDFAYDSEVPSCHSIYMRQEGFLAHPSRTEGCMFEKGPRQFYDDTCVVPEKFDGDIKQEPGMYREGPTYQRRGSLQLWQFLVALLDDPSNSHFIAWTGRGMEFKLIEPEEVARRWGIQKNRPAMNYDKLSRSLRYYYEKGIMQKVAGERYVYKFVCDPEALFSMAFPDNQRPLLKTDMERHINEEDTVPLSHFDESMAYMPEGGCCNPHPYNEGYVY
# How it was run: as §1
# ERF = target: T6, ERF (Homo sapiens, UniProt P50548 1-548); settings: protein: recombinant; tags: N-terminal GST; dsDNA, one strand shown
# T6 sequence: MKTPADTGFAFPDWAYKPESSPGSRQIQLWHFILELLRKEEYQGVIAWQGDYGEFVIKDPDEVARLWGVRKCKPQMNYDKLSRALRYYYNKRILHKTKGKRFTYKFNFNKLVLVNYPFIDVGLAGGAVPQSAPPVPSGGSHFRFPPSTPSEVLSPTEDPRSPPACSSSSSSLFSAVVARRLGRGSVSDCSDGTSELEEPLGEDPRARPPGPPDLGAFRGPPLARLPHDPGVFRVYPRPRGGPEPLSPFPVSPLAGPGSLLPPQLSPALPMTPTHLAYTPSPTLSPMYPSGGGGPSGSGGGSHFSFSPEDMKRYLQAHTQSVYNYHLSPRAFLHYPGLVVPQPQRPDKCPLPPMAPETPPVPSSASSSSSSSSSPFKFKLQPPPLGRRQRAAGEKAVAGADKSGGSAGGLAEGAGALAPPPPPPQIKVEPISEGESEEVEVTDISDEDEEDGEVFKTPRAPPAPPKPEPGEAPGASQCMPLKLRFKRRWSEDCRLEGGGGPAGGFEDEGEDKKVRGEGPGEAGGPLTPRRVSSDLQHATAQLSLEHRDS
# How it was run: as §1
# ETV3L = target: T7, ETV3L (Homo sapiens, UniProt Q6ZN32 1-361); settings: protein: recombinant; tags: N-terminal GST; dsDNA, one strand shown
# T7 sequence: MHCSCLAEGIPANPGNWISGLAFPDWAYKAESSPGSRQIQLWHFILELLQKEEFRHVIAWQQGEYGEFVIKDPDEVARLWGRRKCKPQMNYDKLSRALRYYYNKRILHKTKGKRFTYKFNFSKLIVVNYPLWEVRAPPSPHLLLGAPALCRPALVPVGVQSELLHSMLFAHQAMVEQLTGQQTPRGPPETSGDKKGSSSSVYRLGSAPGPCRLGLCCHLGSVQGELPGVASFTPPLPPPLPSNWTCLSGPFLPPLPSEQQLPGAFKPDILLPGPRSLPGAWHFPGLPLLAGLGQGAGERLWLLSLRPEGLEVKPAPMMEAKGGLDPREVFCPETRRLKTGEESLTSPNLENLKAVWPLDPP
# How it was run: as §1
# ETS2 = target: T8, ETS2 (Homo sapiens, UniProt P15036 1-469); settings: protein: recombinant; tags: N-terminal GST; dsDNA, one strand shown
# T8 sequence: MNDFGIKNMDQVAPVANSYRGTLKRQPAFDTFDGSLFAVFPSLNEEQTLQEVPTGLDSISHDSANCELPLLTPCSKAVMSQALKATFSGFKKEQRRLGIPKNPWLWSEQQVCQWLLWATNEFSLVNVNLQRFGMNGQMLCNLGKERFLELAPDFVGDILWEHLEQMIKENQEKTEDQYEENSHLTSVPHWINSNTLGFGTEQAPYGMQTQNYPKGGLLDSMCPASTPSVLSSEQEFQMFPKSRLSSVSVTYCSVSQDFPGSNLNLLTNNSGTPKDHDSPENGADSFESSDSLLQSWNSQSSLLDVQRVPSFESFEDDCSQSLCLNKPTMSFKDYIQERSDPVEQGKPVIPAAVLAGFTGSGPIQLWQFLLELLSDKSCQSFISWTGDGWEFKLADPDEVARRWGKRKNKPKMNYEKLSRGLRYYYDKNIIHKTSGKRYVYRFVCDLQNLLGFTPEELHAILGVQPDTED
# How it was run: as §1
# SPDEF = target: T9, SPDEF (Homo sapiens, UniProt O95238 1-335); settings: protein: recombinant; tags: N-terminal GST; dsDNA, one strand shown
# T9 sequence: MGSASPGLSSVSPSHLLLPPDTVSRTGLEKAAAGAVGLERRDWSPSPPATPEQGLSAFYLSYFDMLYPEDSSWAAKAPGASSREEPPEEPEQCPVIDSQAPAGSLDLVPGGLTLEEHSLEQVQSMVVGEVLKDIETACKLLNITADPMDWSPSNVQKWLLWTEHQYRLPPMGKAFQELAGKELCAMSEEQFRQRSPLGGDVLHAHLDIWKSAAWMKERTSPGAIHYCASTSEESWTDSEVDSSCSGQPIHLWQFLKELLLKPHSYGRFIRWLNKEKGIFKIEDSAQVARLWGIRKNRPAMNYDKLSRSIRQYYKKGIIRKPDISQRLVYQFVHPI
# How it was run: as §1
# ETV7 = target: T10, ETV7 (Homo sapiens, UniProt Q9Y603 1-341); settings: protein: recombinant; tags: N-terminal GST; dsDNA, one strand shown
# T10 sequence: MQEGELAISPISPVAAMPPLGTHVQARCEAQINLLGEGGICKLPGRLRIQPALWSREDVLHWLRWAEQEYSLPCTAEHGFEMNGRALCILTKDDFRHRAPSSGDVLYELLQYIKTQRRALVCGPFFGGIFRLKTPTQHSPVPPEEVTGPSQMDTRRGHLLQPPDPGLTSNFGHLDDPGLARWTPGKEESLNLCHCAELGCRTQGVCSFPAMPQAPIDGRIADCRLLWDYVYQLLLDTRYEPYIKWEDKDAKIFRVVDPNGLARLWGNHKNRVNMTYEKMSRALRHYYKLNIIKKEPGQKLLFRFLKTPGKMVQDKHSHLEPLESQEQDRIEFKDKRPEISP
# How it was run: as §1
# ELF5 = target: T11, ELF5 (Homo sapiens, UniProt Q9UKW6-2 1-255); settings: protein: recombinant; tags: N-terminal GST; dsDNA, one strand shown
# T11 sequence: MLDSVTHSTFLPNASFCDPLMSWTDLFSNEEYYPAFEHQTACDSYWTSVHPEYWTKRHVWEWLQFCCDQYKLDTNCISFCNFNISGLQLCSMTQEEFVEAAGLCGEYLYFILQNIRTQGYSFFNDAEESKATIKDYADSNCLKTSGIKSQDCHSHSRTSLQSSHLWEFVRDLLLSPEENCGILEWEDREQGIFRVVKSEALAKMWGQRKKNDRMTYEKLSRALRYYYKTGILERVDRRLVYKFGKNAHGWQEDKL
# How it was run: as §1
# ETV3 = target: T12, ETV3 (Homo sapiens, UniProt P41162-2 1-143); settings: protein: recombinant; tags: N-terminal GST; dsDNA, one strand shown
# T12 sequence: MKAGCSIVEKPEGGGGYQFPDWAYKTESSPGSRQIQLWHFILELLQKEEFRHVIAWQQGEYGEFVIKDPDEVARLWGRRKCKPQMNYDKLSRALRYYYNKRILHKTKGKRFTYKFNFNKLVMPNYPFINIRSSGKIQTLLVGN
# How it was run: as §1
# ETV6 = ETV6 (Homo sapiens, UniProt P41212 1-452); settings: protein: recombinant; tags: N-terminal GST; dsDNA, one strand shown
# Chain of ETV6 (P41212 whole entry): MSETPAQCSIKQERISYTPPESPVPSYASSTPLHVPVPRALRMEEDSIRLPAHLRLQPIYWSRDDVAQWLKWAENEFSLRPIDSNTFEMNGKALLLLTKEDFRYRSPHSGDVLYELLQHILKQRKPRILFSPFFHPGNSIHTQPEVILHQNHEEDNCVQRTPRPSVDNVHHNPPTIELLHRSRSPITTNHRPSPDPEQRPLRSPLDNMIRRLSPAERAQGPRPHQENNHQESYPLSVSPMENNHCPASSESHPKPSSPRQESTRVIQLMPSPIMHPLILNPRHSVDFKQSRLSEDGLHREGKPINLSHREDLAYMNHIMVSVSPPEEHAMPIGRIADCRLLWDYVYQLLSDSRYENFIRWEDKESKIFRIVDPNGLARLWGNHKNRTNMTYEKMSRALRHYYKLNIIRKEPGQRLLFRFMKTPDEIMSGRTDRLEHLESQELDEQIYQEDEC
# How it was run: as §1
sequence,measurement,setting,value
TAACTT,binding signal,FEV,"1.51 fold enrichment (6-mer frequency, TF over GST control)"
same,binding signal,ETV5,"1.45 fold enrichment (6-mer frequency, TF over GST control)"
same,binding signal,HSF1,"1.28 fold enrichment (6-mer frequency, TF over GST control)"
same,binding signal,SPIC,"1.56 fold enrichment (6-mer frequency, TF over GST control)"
same,binding signal,ELF4,"1.33 fold enrichment (6-mer frequency, TF over GST control)"
same,binding signal,ELK4,"1.32 fold enrichment (6-mer frequency, TF over GST control)"
same,binding signal,ETV2,"1.59 fold enrichment (6-mer frequency, TF over GST control)"
same,binding signal,ELF3,"1.35 fold enrichment (6-mer frequency, TF over GST control)"
same,binding signal,CRX,"1.56 fold enrichment (6-mer frequency, TF over GST control)"
same,binding signal,ETV1,"1.33 fold enrichment (6-mer frequency, TF over GST control)"
same,binding signal,ERF,"1.32 fold enrichment (6-mer frequency, TF over GST control)"
same,binding signal,ETV3L,"1.47 fold enrichment (6-mer frequency, TF over GST control)"
same,binding signal,ETS2,"1.38 fold enrichment (6-mer frequency, TF over GST control)"
same,binding signal,SPDEF,"1.28 fold enrichment (6-mer frequency, TF over GST control)"
same,binding signal,ETV7,"1.25 fold enrichment (6-mer frequency, TF over GST control)"
same,binding signal,ELF5,"1.44 fold enrichment (6-mer frequency, TF over GST control)"
same,binding signal,ETV3,"1.41 fold enrichment (6-mer frequency, TF over GST control)"
same,binding signal,ETV6,"1.32 fold enrichment (6-mer frequency, TF over GST control)"
